Data on 28 molecules can be found in the supplement of paper PMC6522484.

± gives the standard deviation of the averaged measurements.

For experiment [1], the system named is DLD1. The experiment is described as follows: cell viability (CellTiter-Glo) relative to plate median (fraction of plate median); higher = more viable cells. The following applies: 5 µM; treatment time 24 h; reporter: 7TFP. Summed up: (§1)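 For this screen, colorectal cancer cell lines carrying stable lentiviral TCF/Wnt firefly luciferase reporters, either 7TFP or TCF4/Wnt, were seeded into 384-well plates. A day's wait of 24 h preceded addition of library compounds at a final 5 µM, which stayed on the cells for 24 h. Firefly luciferase or CellTiterGlo luminescence, read on parallel plates, was normalised to the plate median per well, and the reported value is the mean of two independent replicates.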
A general note: In ATP-based viability assays light output follows the ATP content of the culture.

Another experiment concerns HCT116. The description is as above. The following applies: 5 µM; treatment time 24 h; reporter: TCF4/Wnt. In a few lines:
as §1

Experiment [2] relates to SW480. The description is as above. The note with it: 5 µM; treatment time 24 h; reporter: 7TFP. Summed up: as §1
In experiment [3] the test system is DLD1. The experiment in a line: TCF/Wnt firefly luciferase reporter signal relative to plate median (fraction of plate median); higher = higher Wnt reporter signal. The note with it: 5 µM; treatment time 24 h; reporter: 7TFP. Summed up: as §1
For orientation: A reporter such as luciferase makes a cellular process visible.

The test system of experiment [4] is SW480. Described as above. The following applies: 5 µM; treatment time 24 h; reporter: 7TFP. Summed up: as §1

With `C[C@]12CCC[C@H](O1)c1c(cc3c(c1O)C(=O)c1c(O)cc(O)cc1C3=O)O2` [Averufin (Isoform A, Compound ID 7507)], the cell viability in the experiment with DLD1 [1] came to 1.01 ± 0.12; in the experiment on HCT116, 1.05 ± 0.14; in the experiment on SW480 [2], 1.04 ± 0.088. Further, the entries for the “TCF/Wnt firefly luciferase reporter signal” value in the experiment on DLD1 [3] and with SW480 [4] were 0.896 ± 0.16 and 0.972 ± 0.083, respectively.
Take `COc1ccc([C@@H]2CC(=O)c3c(O)cc(O)cc3O2)cc1O`: the figures for the cell viability in the experiment with DLD1 [1], with HCT116 and in the experiment on SW480 [2] were 1.01 ± 0.014, 0.93 ± 0.052 and 0.9885 ± 0.0092, respectively. The figures for the “TCF/Wnt firefly luciferase reporter signal” value with DLD1 [3] and in the experiment with SW480 [4] were 1.02 ± 0.11 and 0.982 ± 0.04, respectively.
Regarding `COc1cc(OC)c2c(=O)c(-c3ccccc3)coc2c1`, the values for the cell viability in the experiment with DLD1 [1], in the experiment with HCT116 and in the experiment on SW480 [2] were 0.989 ± 0.0028, 1.04 ± 0.12 and 1.025 ± 0.0071, respectively. Further, the “TCF/Wnt firefly luciferase reporter signal” value was 1.09 ± 0.064 with DLD1 [3] and 1.1 ± 0.05 in the experiment with SW480 [4].
On the same counts, the results for `O=c1c(O)c(-c2ccccc2)oc2ccccc12` are 0.992 ± 0.026, 0.961 ± 0.069, 1 ± 0.027, 1.1 ± 0.16 and 0.977 ± 0.1.
Regarding `COc1ccc2[nH]c([S+]([O-])Cc3ncc(C)c(OC)c3C)nc2c1` (stereo not given), the cell viability came to 0.971 ± 0.084 in the experiment on DLD1 [1], 1.01 ± 0.048 in the experiment with HCT116 and 0.978 ± 0.06 with SW480 [2]. The figures for the “TCF/Wnt firefly luciferase reporter signal” value with DLD1 [3] and in the experiment with SW480 [4] were 1.09 ± 0.05 and 1.06 ± 0.11, respectively.
As for `CNCCC(Oc1ccc(C(F)(F)F)cc1)c1ccccc1` (stereo not given), the cell viability with DLD1 [1] was found to be 0.9505 ± 0.00071; in the experiment on HCT116 it was 0.952 ± 0.12; in the experiment on SW480 [2], 0.948 ± 0.069. For the same molecule, the figures for the “TCF/Wnt firefly luciferase reporter signal” value in the experiment with DLD1 [3] and in the experiment with SW480 [4] were 1.2 ± 0.26 and 0.993 ± 0.052, respectively.
With `CCn1cc(C(=O)O)c(=O)c2cc(F)c(N3CCN(C)CC3)cc21`, the cell viability in the experiment on DLD1 [1] was 1 ± 0.04; with HCT116, 1.015 ± 0.0071; with SW480 [2] it was 0.982 ± 0.018. For the same molecule, the figures for the “TCF/Wnt firefly luciferase reporter signal” value with DLD1 [3] and in the experiment on SW480 [4] were 1.19 ± 0.035 and 1.05 ± 0.078, respectively.
Consider `COCCCOc1cc(C[C@@H](C[C@H](N)[C@@H](O)C[C@H](C(=O)NCC(C)(C)C(N)=O)C(C)C)C(C)C)ccc1OC`, for which the results for the cell viability with DLD1 [1], in the experiment with HCT116 and in the experiment with SW480 [2] were 0.99 ± 0.029, 0.962 ± 0.068 and 0.974 ± 0.0057, respectively. The “TCF/Wnt firefly luciferase reporter signal” value was 0.991 ± 0.07 in the experiment with DLD1 [3] and 1.07 ± 0.021 with SW480 [4].
`CCC(=O)C(CC)C(O)C(C)CC(C)C1OC(=O)CC2(O)CC=C(C)C(O2)/C(C)=C/CCCC(OC2CC(OC(N)=O)C(O)C(C)O2)/C=C\C(C)C(O)C1C` (stereo not given): the cell viability in the experiment with DLD1 [1] is 1.08 ± 0.16; in the experiment on HCT116, 1; in the experiment with SW480 [2], 0.99 ± 0.015. Besides, the “TCF/Wnt firefly luciferase reporter signal” value is 0.87 ± 0.067 in the experiment with DLD1 [3] and 0.974 ± 0.025 in the experiment on SW480 [4].
On the same counts, the results for `C=C1C(=O)O[C@H]2C[C@@H]1C(OC(C)=O)C/C(C)=C/CC/C(C)=C/CC[C@@]2(C)O` (stereo not given in full) are 0.888 ± 0.067, 0.999 ± 0.058, 1.06 ± 0.014, 0.885 ± 0.13 and 0.892 ± 0.0092.
Regarding `COc1cc2c(cc1OC)C(=O)OC2`, the cell viability in the experiment on DLD1 [1] came out at 0.982 ± 0.054; in the experiment on HCT116, 1.12; in the experiment with SW480 [2], 1.025 ± 0.0071. Also, the “TCF/Wnt firefly luciferase reporter signal” value in the experiment with DLD1 [3] came out at 1.22 ± 0.014; with SW480 [4] it was 1.06 ± 0.014.
As for `N=C(N)NC(=O)c1nc(Cl)c(N)nc1N`, the cell viability in the experiment with DLD1 [1] was determined as 0.963 ± 0.067; in the experiment on HCT116, 0.988 ± 0.046; with SW480 [2], 1.01 ± 0.057. The “TCF/Wnt firefly luciferase reporter signal” value in the experiment on DLD1 [3] was 0.937 ± 0.024; in the experiment on SW480 [4] it was 1 ± 0.084.
As to `Cc1cc(O)c2c(c1O)C(=O)c1c(O)cc(C)c(O)c1C2=O`, the results for the cell viability with DLD1 [1], with HCT116 and with SW480 [2] were 0.979 ± 0.019, 0.968 ± 0.1 and 0.986 ± 0.063, respectively. In addition, the “TCF/Wnt firefly luciferase reporter signal” value in the experiment on DLD1 [3] was determined as 0.964 ± 0.039; in the experiment with SW480 [4] it was 1.01 ± 0.014.
For `CC(C)=CCC[C@@H](C)[C@H]1CC[C@@]2(C)C3=C(CC[C@]12C)[C@@]1(C)CC[C@H](O)C(C)(C)[C@@H]1CC3`, the values for the cell viability in the experiment with DLD1 [1], in the experiment with HCT116 and in the experiment with SW480 [2] were 1 ± 0.029, 1.01 ± 0.12 and 0.994 ± 0.0085, respectively. Moreover, the “TCF/Wnt firefly luciferase reporter signal” value was 0.952 ± 0.023 with DLD1 [3] and 0.83 ± 0.05 in the experiment with SW480 [4].
On the same counts, the results for `C[N+](C)(C)CCOP(=O)(O)OP(=O)([O-])OC[C@H]1O[C@@H](n2ccc(N)nc2=O)[C@H](O)[C@@H]1O` are 0.923 ± 0.1, 0.942 ± 0.016, 1.01 ± 0.017, 1.01 ± 0.096 and 1.04 ± 0.028.
As to `Cc1ccc(S(=O)(=O)NC(=O)NN2CCCCCC2)cc1`, the cell viability was found to be 0.911 ± 0.047 in the experiment with DLD1 [1], 0.918 ± 0.018 in the experiment with HCT116 and 0.968 ± 0.019 in the experiment with SW480 [2]. Further, the “TCF/Wnt firefly luciferase reporter signal” value in the experiment on DLD1 [3] is 0.881 ± 0.071; in the experiment on SW480 [4], 0.998 ± 0.031.
On to `NS(=O)(=O)c1cc2c(cc1Cl)NCNS2(=O)=O`, for which the cell viability was 0.988 ± 0.1 with DLD1 [1], 1.02 in the experiment with HCT116 and 1.04 ± 0.042 with SW480 [2]. Further, the results for the “TCF/Wnt firefly luciferase reporter signal” value in the experiment on DLD1 [3] and in the experiment with SW480 [4] were 1.15 ± 0.071 and 1.1 ± 0.028, respectively.
For the molecule `O=c1c(O)cccc2cc(O)c(O)c(O)c12`, the cell viability amounted to 1.06 ± 0.057 in the experiment on DLD1 [1], 0.914 ± 0.056 in the experiment on HCT116 and 1.01 ± 0.037 with SW480 [2]. Further, the “TCF/Wnt firefly luciferase reporter signal” value worked out at 1.04 ± 0.014 in the experiment on DLD1 [3] and 0.944 ± 0.094 in the experiment with SW480 [4].
For the molecule `CC(C)Cc1ccc(C(C)C(=O)O)cc1` (stereo not given), the cell viability with DLD1 [1] was determined as 0.962 ± 0.082; with HCT116, 1.04 ± 0.028; in the experiment with SW480 [2], 1.04 ± 0.068. Besides, the figures for the “TCF/Wnt firefly luciferase reporter signal” value with DLD1 [3] and in the experiment with SW480 [4] were 1.03 ± 0.021 and 1.06 ± 0.028, respectively.
On the same counts, the results for `COc1ccc(-c2coc3cc(OC(C)=O)cc(OC(C)=O)c3c2=O)cc1` are 1.01 ± 0.023, 0.994 ± 0.079, 0.976 ± 0.0057, 1.34 ± 0.3 and 1.23 ± 0.16.
On the same counts, the results for `COC(=O)C[C@H]1C(C)(C)[C@@H](OC(C)=O)[C@@H]2CC3=C4CC(=O)O[C@@H](c5ccoc5)[C@]4(C)CC[C@@H]3[C@@]1(C)C2=O` are 0.9945 ± 0.0078, 1.045 ± 0.0071, 0.963 ± 0.018, 0.993 ± 0.067 and 0.95 ± 0.041.
Take `C=C1[C@H]2CC[C@@]3(C)[C@H](c4ccoc4)OC(=O)C[C@]13O[C@H]1C[C@H](O)C(C)(C)[C@H](CC(=O)OC)[C@]12C` [3-DEOXY-3beta-HYDROXYANGOLENSIC ACID METHYL ESTER]: the cell viability with DLD1 [1] was determined as 1.01 ± 0.061; with HCT116 it was 0.958 ± 0.1; in the experiment with SW480 [2], 1.05 ± 0.11. The results for the “TCF/Wnt firefly luciferase reporter signal” value with DLD1 [3] and in the experiment with SW480 [4] were 1.06 ± 0.05 and 0.952 ± 0.035, respectively.
As for `CNCCCN1c2ccccc2CCc2ccccc21`, the cell viability with DLD1 [1] is 0.994 ± 0.023; with HCT116, 0.933 ± 0.013; with SW480 [2], 0.909 ± 0.041. In addition, the figures for the “TCF/Wnt firefly luciferase reporter signal” value in the experiment on DLD1 [3] and in the experiment with SW480 [4] were 0.868 ± 0.035 and 0.934 ± 0.045, respectively.
As for `Nc1ncnc2c1ncn2[C@@H]1O[C@H](CO)[C@@H](O)[C@@H]1O`, the cell viability in the experiment on DLD1 [1] was 0.9735 ± 0.0078; in the experiment with HCT116, 1.01 ± 0.021; in the experiment on SW480 [2] it was 0.975 ± 0.034. Further, the “TCF/Wnt firefly luciferase reporter signal” value was 1.08 ± 0.064 in the experiment with DLD1 [3] and 1.05 ± 0.05 in the experiment with SW480 [4].
For the molecule `CC(=O)c1c2c(c(C)n1-c1ccccc1C(=O)O)C(=O)c1c(O)cccc1C2=O` [Bhimamycin D], the cell viability in the experiment with DLD1 [1] stood at 1.02 ± 0.048; in the experiment with HCT116, 0.863 ± 0.025; with SW480 [2], 0.969 ± 0.072. Besides, the “TCF/Wnt firefly luciferase reporter signal” value is 1.05 ± 0.11 with DLD1 [3] and 1.08 ± 0.042 in the experiment on SW480 [4].
In the case of `CN(C/C=C/C#CC(C)(C)C)Cc1cccc2ccccc12`, the figures for the cell viability in the experiment with DLD1 [1], in the experiment with HCT116 and in the experiment with SW480 [2] were 1.04 ± 0.18, 1.04 ± 0.014 and 1.03 ± 0.035, respectively. Further, the “TCF/Wnt firefly luciferase reporter signal” value with DLD1 [3] amounted to 1.21 ± 0.042; in the experiment on SW480 [4], 1.07 ± 0.2.
Regarding `COc1c2ccoc2cc2oc(C)cc(=O)c12`, the cell viability was found to be 0.967 ± 0.016 in the experiment with DLD1 [1], 0.973 ± 0.12 in the experiment with HCT116 and 0.92 ± 0.0042 in the experiment with SW480 [2]. Moreover, the entries for the “TCF/Wnt firefly luciferase reporter signal” value in the experiment with DLD1 [3] and with SW480 [4] were 0.894 ± 0.012 and 0.986 ± 0.034, respectively.
Take `COc1cc(C(=O)N2CCOCC2)cc(OC)c1OC`: the results for the cell viability in the experiment on DLD1 [1], in the experiment with HCT116 and in the experiment on SW480 [2] were 1.08 ± 0.11, 1.03 ± 0.079 and 1.06 ± 0.028, respectively. The figures for the “TCF/Wnt firefly luciferase reporter signal” value in the experiment with DLD1 [3] and with SW480 [4] were 1.04 ± 0.24 and 1.08 ± 0.035, respectively.
